A selection: hits, their analogues and other compounds. The true share with any hit is near 1.7%.
HDAC3 inh: human HDAC3 inhibition; O15379; recombinant HDAC3, fluorogenic peptide/trypsin coupled, fluorescence; inhibition, % at 8.3 µM; actives 0.15% (n = 320,000); in the data active = inhibition above about 26%, passing the limit was not always enough; inconclusive = no clear call, values can overlap the other calls
LANA-H2B inh: blocks KSHV LANA binding to histone H2A/H2B | Q9QR71 | cell-free LANA-H2A/H2B peptide, fluorescence polarization | inhibition, % (test concentration not listed) | actives 0.6% (n = 320,000); in the data active = inhibition mostly above about 10%, no sharp cut-off; inactive = mostly below about 6.7%
HTR2A ag: agonists of mouse serotonin 5-HT2A receptor (HTR2A) | P35363 | CHO-K1 mHTR2A beta-arrestin complementation, luminescence; percent of 30 µM serotonin response | activation, % at 7.6 µM | actives 0.66% (n = 360,000) | AID 624169;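 active = activation above a run cutoff, the mean activation of all tested compounds plus 3 SD, cut at about 14% in these data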;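 note: 0% = plate median of compound wells and 100% = 30 µM serotonin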
CTSL1 counter: cathepsin L1 inhibition, PFM18AAP counter-screen; actives 0.49% (n = 300,000); AID 1906; inhibition, % at 5.96 µM; recombinant F. hepatica cathepsin L1, Z-Leu-Arg-MCA fluorescence;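 active = inhibition above the mean of all tested compounds plus 3 SD, set per screening campaign, cut at about 17% in these data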;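 note: 0% = plate median of test compound wells and 100% = 1 µM Z-Phe-Ala-diazomethylketone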
OPRM1 ag: activates human mu opioid receptor in HTR2A counterscreen | shares compounds with HTR2A ag | actives 5.3% (n = 2,300) | activation, % at 9.3 µM | AID 624380 | U2OS OPRM1 beta-arrestin PathHunter, luminescence; DMSO 0%, DAMGO 9.3 µM 100%;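 active = mean activation above the mean of DMSO-only wells plus 3 SD, cut at about 0.5% in these data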
HTR2A ag conf: confirmation of mouse HTR2A serotonin receptor agonists | shares compounds with HTR2A ag | CHO-K1 PathHunter beta-arrestin recruitment, luminescence; DMSO 0%, 30 µM serotonin 100% | actives 19% (n = 2,300) | activation, % at 7.6 µM;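 active = mean activation across triplicates above the hit threshold derived in the original primary screen, cut at about 15% in these data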
The depositor's hits bear a star; ? = inconclusive; . = no result shown.

SMILES	HDAC3 inh	LANA-H2B inh	HTR2A ag	CTSL1 counter	OPRM1 ag	HTR2A ag conf
OC(COCC1COc2ccccc2O1)CN1CCN(c2ccccc2F)CC1 (configuration not stated)	-1	-4	15*	-2	0	36*
CC(O)CCC(=O)NCCNC(=O)CCC(C)O (configuration not stated)	-3	3	20*	0	-1	-1
CCCCCC(=O)Nc1cccc(C2=NOC3(C2)C[C@H](C(N)=O)N(C(=O)COc2ccc(Cl)cc2)C3)c1 (some centres not stated)	6	3	22*	-2	0	7
CC(C)(C)OC(=O)CNC(=O)c1[nH]cnc1C(=O)NCC(=O)OCc1ccccc1	3	-2	15*	0	0	3
O=C(COC(=O)/C=C/c1ccc(C(F)(F)F)cc1)NCC1CCCCC1	1	-5	25*	-3	-1	-5
Cc1n[nH]c(C)c1NC(=O)CN1CCN(S(=O)(=O)c2ccc(C(F)(F)F)cc2)CC1	.	.	4	.	.	.
Cc1cccc(C)c1OCc1cc(C(=O)N2CCCC2c2nonc2C)no1 (configuration not stated)	-3	-7	14*	-1	0	4
Cc1ccc(NC(=O)COC(=O)C2CCC2)cc1S(=O)(=O)N1CCOCC1	1	2	-2	.	.	.
COC(=O)[C@H](Cc1ccc(O)cc1)NC(=O)Cn1cnc2c(OCc3ccccc3)ncnc21	.	.	15*	.	.	-3
O=C(Cn1cc(F)c(=O)[nH]c1=O)c1ccco1	.	.	1	.	.	.
CCCN1CCC(=NNc2ccc(S(=O)(=O)N3CCOCC3)cc2[N+](=O)[O-])CC1	0	-2	17*	6	0	1
O=C(NCCOc1ccccc1F)C1CC(=O)N(c2ccc3c(c2)OCCO3)C1 (configuration not stated)	-1	-6	0	.	.	.
CN(Cc1ccco1)S(=O)(=O)c1nnc(NC(=O)c2ccccc2Cl)s1	14	5	18*	1	-1	-4
O=C(CN(Cc1ccc(Cl)cc1)C(=O)c1csnn1)NCc1ccc(F)cc1	7	1	0	2	.	.
COc1ccc(-n2c(SCC(=O)Nc3cc(C(=O)O)ccc3C)nc3ccccc3c2=O)cc1Cl	-2	-2	17*	8	-1	-2
CC1CCN(CCCn2c(SCC(=O)Nc3ccccc3Cl)nc3ccccc3c2=O)CC1	9	1	43*	-2	0	24*
CSCCC(NS(=O)(=O)c1ccccc1)C(=O)Nc1nccs1 (configuration not stated)	.	.	4	.	.	.
Cc1ccc(OCC(=O)N(C)CC(=O)Nc2ccccc2Cl)c([N+](=O)[O-])n1	5	5	6	.	.	.
CN1CCN(S(=O)(=O)c2cccc(C(=O)Nc3sccc3C(N)=O)c2)CC1	3	-6	-3	.	.	.
Cc1ccc(C(c2ccc(C)c(C)c2)C(O)C2OC(=O)C(O)C2O)cc1C (configuration not stated)	.	.	6	.	.	.
O=[N+]([O-])c1cccc(S(=O)(=O)NCCc2cn3ccccc3n2)c1	4	1	15*	-1	0	-2
Cc1csc2c(N3CCN(C(=O)Nc4ccccc4)CC3)ncnc12	0	1	21*	-5	0	-1
CCCOc1ccc(F)cc1-c1cc(C(=O)NCc2cc(C(F)(F)F)cc(C(F)(F)F)c2)[nH]n1	.	.	-1	.	.	.
CC1CCCN(C(=O)COC(=O)Cn2cnc3ccccc32)C1 (configuration not stated)	4	1	-1	.	.	.
Cn1c(NC(=O)C[n+]2cc(-c3ccc(F)cc3)n3c2CCC3)cc(=O)n(C)c1=O	-3	1	15*	-2	-1	-3
SMILES	HDAC3 inh	LANA-H2B inh	HTR2A ag	CTSL1 counter	OPRM1 ag	HTR2A ag conf
CCOC(=O)/C=C(\C)N1N=C(c2ccccc2)CC1c1ccccc1 (configuration not stated)	1	-1	20*	-3	-1	-3
O=C(O)c1ccc(N/N=C/c2c[nH]c3ccccc23)cc1	-5	-6	10	-3	.	.
O=C(CC1CS(=O)(=O)CC1CC(=O)Oc1ccccc1F)Oc1ccccc1F (configuration not stated)	0	0	16*	-7	0	-2
COc1ccc(CCNC(=O)C(=O)NCC2OCCN2S(=O)(=O)c2ccc(C)cc2)cc1 (configuration not stated)	-7	6	4	0	.	.
NC(=S)NN=C1C=CCCC1	.	.	19*	.	-1	-1
CCOCCn1c(=O)c2c(nc3n2CC(C)CN3CCc2ccccc2)n(C)c1=O (configuration not stated)	5	1	15*	3	0	-1
O=C(N=C1SC2CS(=O)(=O)CC2N1c1cc(Cl)ccc1Cl)C1CCCO1 (configuration not stated)	-4	-6	-2	5	.	.
Cc1cc(C)c(OCC(=O)NCC2COc3ccccc3O2)c(C)c1 (configuration not stated)	9	-8	24*	.	0	17*
O=S(=O)(NC1=NCCCCC1)c1ccc(Cl)cc1Cl	-3	0	14*	.	0	-2
Cc1ccc(CN2CCN(C(=O)c3ccco3)CC2)cc1	7	-1	43*	-5	-1	121*
COc1cc(CNC2CCCC2)cc(Cl)c1OCc1ccc(F)cc1	3	-2	18*	2	0.8*	4
COc1cc(-c2ccc3sc(-c4ccsc4)c(C#CCO)c3c2)cc(OC)c1OC	-2	-3	18*	.	0	3
Cc1cc(C)cc(NC(=O)CSc2nnc(-c3cc(C)[nH]n3)n2N)c1	3	-2	4	1	.	.
Cn1nc(C(=O)Nc2nc(-c3ccc(F)cc3)cs2)ccc1=O	.	-2	2	2	.	.
CC(C)CC1C(=O)N(Cc2cn(CCC3OCCO3)nn2)CCS(=O)(=O)N1Cc1ccc(-c2ccc(Cl)c(Cl)c2)cc1 (configuration not stated)	.	.	-3	.	.	.
O=C(COC(=O)CCC(=O)c1cccs1)Nc1ccccc1C(F)(F)F	0	-8	1	.	.	.
O=C(NCc1ccccc1)C(c1ccccc1)N(C(=O)c1csnn1)C1CC1 (configuration not stated)	6	-3	3	-2	.	.
O=C(CNC(=O)C1CCCCC1)OC(C(=O)c1ccccc1)c1ccccc1 (configuration not stated)	-1	5	7	.	.	.
CCn1c(SCC(=O)NCC2CCCO2)nnc1-c1c[nH]c2ccccc12 (configuration not stated)	-5	-6	-2	3	.	.
O=C(CN1C(=O)c2cccnc2Oc2ccc(Cl)cc21)N1CCOCC1	?	6	14*	4	0	2
CC[C@@H]1CCC[C@@H](O)[C@@H](C)C(=O)O[C@H](C)[C@@H](C)C/C=C(C)/C(OC)=C\C(=O)N(C)C([C@@H](C)CC)C(=O)N(C)[C@@H](C(C)C)C(=O)N(C)[C@@H](COC)C(=O)N2CCC[C@H]2C(=O)N(C)[C@@H](C(C)C)C(=O)N2CCC[C@H]2C(=O)O1 (some centres not stated)	.	.	-1	.	.	.
COc1ccccc1NS(=O)(=O)c1ccc(C)c(C(=O)NCC(c2cccs2)N2CCOCC2)c1 (configuration not stated)	.	.	19*	.	0	-1
